Compound activity (PubChem)
LDHA block: qHTS assay for inhibitors of human lactate dehydrogenase | L-lactate dehydrogenase A chain (Homo sapiens), P00338 | purified LDHA, NADH/diaphorase-resazurin fluorescence; stronger effect = lower value | activity change, % (values are at about 110 or 230 µM) | 480,000 tested, 0.15% active | AID 1347041, 2019; in the data active = activity change below about -30%; inconclusive = mostly about -25% to -30%;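 also: plate controls were DMSO wells for no effect and wells without enzyme for full effect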
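Enzyme activity of human lactate dehydrogenase 5 (2 nM; 0.06 mM NADH, 0.2 mM pyruvate, 5 min, RT) is measured via a resazurin/diaphorase fluorescence readout of residual NADH.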
IDH1 R132H inh: qHTS for Inhibitors of mutant isocitrate dehydrogenase 1 (IDH1): qHTS; Isocitrate dehydrogenase [NADP] cytoplasmic (Homo sapiens), O75874; IDH1-R132H enzyme, NADPH consumption, diaphorase/resazurin fluorescence; Potency, µM (doses to about 76.6 µM), inactives show top-dose activity change, negative = inhibition, usual class: inhibitors; 390,000 tested, 0.093% active; also: potency is read from the fitted curve at half-maximal effect; % is scaled to controls: 0 for no effect and ±100 for the full control effect; nearly all actives have a fitted effect of over 65% in size
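IDH1-R132H (0.5 ug/mL dispensed) in pH 7.5 Tris buffer was preincubated 30 min with compound, then given a substrate mix of 0.016 mM NADPH and 2 mM alpha-KG for 80 min at room temperature; remaining NADPH was read by diaphorase/resazurin fluorescence.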
Nrf2 inh: Nrf2 qHTS screen for inhibitors; A549 ARE-Fluc reporter, luciferase luminescence, 18-24 h; Potency, µM (highest dose often 46 µM), for the others: at the top dose activity change, negative = inhibition, hits mostly inhibitors; 360,000 tested, 2.1% active; AID 504444, 2011; also: potency is read from the fitted curve at half-maximal effect; % is scaled to controls: 0 for no effect and ±100 for the full control effect; nearly all actives have a fitted effect of over 60% in size
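Reporter: ARE-Fluc in A549. Exposure: 18-24 h, 37 °C, 5% CO2, 5% FBS OPTI-MEM. Readouts: fluorescent cytotoxicity (CellTiter-Fluor), then luminescent Nrf2 signal after BugLite.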
A549 tox: Nrf2 qHTS screen for inhibitors: counterscreen for cytotoxicity; A549 ARE-Fluc cells, CellTiter-Fluor viability, 18-24 h; Potency, µM (titrated, usually from 46 µM), for inactives: at the top dose activity change, negative = cytotoxicity, most hits filed as inhibitors; 390,000 tested, 0.16% active; AID 504648, 2011; also: potency is read from the fitted curve at half-maximal effect; % is scaled to controls: 0 for no effect and ±100 for the full control effect
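Cytotoxicity counterscreen: CellTiter-Fluor fluorescence was measured in A549 ARE_Fluc cells after 18-24 h of compound exposure in a concentration series. The subsequent BugLite luminescent read reports ARE-luciferase activity.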
12-LOX inh: Primary qHTS assay for inhibitors of human arachidonate 12S-lipoxygenase (ALOX12): Round 2; Potency, µM (series often up to 108 µM), for inactives: top-dose activity change, negative = inhibition, actives largely listed as inhibitors; purified 12hLO, xylenol orange hydroperoxide absorbance; 580,000 tested, 1.1% active; Polyunsaturated fatty acid lipoxygenase ALOX12 (Homo sapiens), P18054; also: potency is read from the fitted curve at half-maximal effect; % is scaled to controls: 0 for no effect and ±100 for the full control effect
Target sequence (P18054 whole entry, looked up): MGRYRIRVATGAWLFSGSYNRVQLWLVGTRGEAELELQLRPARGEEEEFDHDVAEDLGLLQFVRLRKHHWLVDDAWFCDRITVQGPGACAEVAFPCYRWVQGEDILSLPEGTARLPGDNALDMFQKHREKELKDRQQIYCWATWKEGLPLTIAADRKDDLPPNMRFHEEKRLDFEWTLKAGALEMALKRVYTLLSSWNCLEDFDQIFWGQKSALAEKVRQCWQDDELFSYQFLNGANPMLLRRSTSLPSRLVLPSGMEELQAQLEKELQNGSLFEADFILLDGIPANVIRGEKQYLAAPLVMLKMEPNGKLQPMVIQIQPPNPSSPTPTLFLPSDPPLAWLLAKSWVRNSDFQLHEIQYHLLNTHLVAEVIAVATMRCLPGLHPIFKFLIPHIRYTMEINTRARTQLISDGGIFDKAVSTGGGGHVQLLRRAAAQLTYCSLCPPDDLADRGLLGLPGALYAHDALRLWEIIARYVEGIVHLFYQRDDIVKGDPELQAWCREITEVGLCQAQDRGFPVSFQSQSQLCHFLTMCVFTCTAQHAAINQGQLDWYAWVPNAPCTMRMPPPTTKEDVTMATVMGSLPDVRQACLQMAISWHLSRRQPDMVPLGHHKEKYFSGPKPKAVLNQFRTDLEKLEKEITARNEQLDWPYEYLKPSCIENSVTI
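Purified human 12hLO at 150 nM in 25 mM Hepes, 0.01% Triton X-100, pH 7.0, preincubated 15 min at room temperature with compound. Reaction started with 40 uM arachidonic acid, 30 min at room temperature. Hydroperoxide measured by Fe-xylenol orange, 573/405 nm absorbance ratio.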
Nrf2 activator: qHTS of Nrf2 Activators; AREc32 ARE-luciferase reporter (MCF7-derived line), luminescence, 24 h; Potency, µM (highest dose often 46.1 µM), for inactives: top-dose activation, actives largely listed as activators; 410,000 tested, 0.31% active; AID 624171, 2012; also: potency is read from the fitted curve at half-maximal effect; % of control where 0% means no effect; nearly all actives have a fitted effect of over 65% in size
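Each well held 1000 AREc32 cells, which were incubated with compound for 24 hr at 37 deg C after overnight attachment, and ARE reporter activity was quantified by firefly luciferase luminescence.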
* hit, by the source's call. Hits are enriched below; roughly 2.7% of the tested compounds scored in any of these assays. Unless noted, calls follow the shape of the dose curve; as a rule, active = well fitted curve in the direction sought with a large enough effect; inconclusive = small, poorly fitted or top-dose-only effect, or another doubt; inactive = no such curve, though single readings can be large; an effect the other way counts as inactive or inconclusive.

What do the screens show for `Cn1c(-c2ccccc2)c(C(=O)COC(=O)COc2cccc3c2OC(C)(C)C3)c2ccccc21`?
LDHA block: 6; 12-LOX inh: inconclusive

How did CCOc1ccc(C(=O)N2CCC(Cc3nc(-c4cccc(OC)c4)no3)CC2)cc1 do in these assays?
12-LOX inh: 8%

Results for Cc1ccc(C(c2nnnn2C2CCCCC2)N(C)C2CCCCC2)cc1 (stereo not drawn) ?
LDHA block: -8; IDH1 R132H inh: 1%; Nrf2 inh: 26µM*; A549 tox: 1%; 12-LOX inh: 7%; Nrf2 activator: 0%

Results for CCN1C(C(=O)c2ccccc2)=C(OC(=O)c2ccc(Cl)cc2)c2ccccc2S1(=O)=O ?
LDHA block: 2; IDH1 R132H inh: 5%; Nrf2 inh: 21µM*; A549 tox: inconclusive; 12-LOX inh: -24%; Nrf2 activator: -1%

What do the screens show for `Cc1nn2c(c1-c1cccnc1N1CCOCC1)N(CCC(C)C)CCC2`?
12-LOX inh: 18µM*

How did O=C(O)c1ccc(NS(=O)(=O)c2ccc(Cl)c(C(=O)Nc3ccccc3)c2)cc1 do in these assays?
LDHA block: -5; IDH1 R132H inh: -2%; Nrf2 inh: -5%; A549 tox: 6%; 12-LOX inh: 5%; Nrf2 activator: 0%

Results for CC1C(c2ccc(F)cc2)=[N+]([O-])C(C)(c2ccc(Br)cc2)N1O (stereo not drawn) ?
LDHA block: 2; 12-LOX inh: 2%

What do the screens show for `O=C(/C=C/c1ccco1)Nc1cccc(S(=O)(=O)N2CCOCC2)c1`?
LDHA block: -5; IDH1 R132H inh: 0%; Nrf2 inh: 1%; A549 tox: 4%; 12-LOX inh: -23%; Nrf2 activator: 5.6µM*

What do the screens show for `CC1CCN(S(=O)(=O)c2cccc(C(=O)NCC3CCCO3)c2)CC1` (stereo not drawn)?
LDHA block: -1; IDH1 R132H inh: -1%; Nrf2 inh: 13µM*; A549 tox: 2%; 12-LOX inh: -5%; Nrf2 activator: 0%

What do the screens show for `COc1ccc(-c2nc(-c3cccs3)no2)cc1`?
LDHA block: -3; IDH1 R132H inh: 0%; Nrf2 inh: inconclusive; A549 tox: 5%; 12-LOX inh: -5%; Nrf2 activator: 2%

What do the screens show for `CC1Cc2cc(S(=O)(=O)NCc3ccccc3Cl)ccc2N1C(=O)C1CCC1` (stereo not drawn)?
LDHA block: -15; IDH1 R132H inh: 11%; Nrf2 inh: 26µM*; A549 tox: -14%; 12-LOX inh: 9%; Nrf2 activator: 0%

Results for CC1(C)CC(=O)C2=C(C1)Nc1nonc1NC2c1ccccc1 (stereo not drawn) ?
LDHA block: 28; 12-LOX inh: 25%

How did Cc1cc2c(N3CCC(NCc4noc(C5CCC5)n4)CC3)ncnc2s1 do in these assays?
12-LOX inh: 48%

Results for O=S(=O)(c1cc(F)ccc1F)N1CCN(c2ncnc3ccccc23)CC1 ?
LDHA block: 3; IDH1 R132H inh: -4%; Nrf2 inh: 12µM*; A549 tox: -18%; 12-LOX inh: inconclusive; Nrf2 activator: 0%

Results for Cc1ccc(Nc2nc(-c3ccc(F)cc3)cs2)nc1 ?
LDHA block: 0; IDH1 R132H inh: -1%; Nrf2 inh: inconclusive; A549 tox: 0%; 12-LOX inh: inconclusive; Nrf2 activator: 17%

What do the screens show for `O=C(N/N=C/CCc1ccccc1)c1cccs1`?
LDHA block: 3; 12-LOX inh: 41%

What do the screens show for `CCc1nnc(NS(=O)(=O)c2ccc(NC(=S)NC(=O)/C=C/c3ccccc3)cc2)s1`?
LDHA block: -9; IDH1 R132H inh: -18%; Nrf2 inh: -7%; A549 tox: 1%; 12-LOX inh: 22µM*; Nrf2 activator: 4%

Results for CSCCC(=O)NCc1ccc(C)s1 ?
LDHA block: 1; 12-LOX inh: 1%

What do the screens show for `Cc1c(CCC(=O)O)c(=O)oc2cc(OCc3ccccc3Br)ccc12`?
LDHA block: -15; IDH1 R132H inh: -10%; Nrf2 inh: 21µM*; A549 tox: -6%; 12-LOX inh: inconclusive; Nrf2 activator: -2%

Results for O=C(C1CC1)N1CCC2(CC1)NC(=O)N(c1cccc(Cl)c1)N2 ?
12-LOX inh: 1.4µM*

What do the screens show for `O=C(Nc1ccc(Cl)cc1)c1cc(S(=O)(=O)N2CCOCC2)cs1`?
LDHA block: -17; IDH1 R132H inh: -5%; Nrf2 inh: 4.6µM*; A549 tox: inconclusive; 12-LOX inh: 7%; Nrf2 activator: 2%

What do the screens show for `O=C1C2CC=C(Cl)CC2C(=O)N1CCc1c[nH]c2ccccc12` (stereo not drawn)?
LDHA block: -8; IDH1 R132H inh: 10%; Nrf2 inh: 20%; A549 tox: 2%; 12-LOX inh: -16%; Nrf2 activator: 4%

How did CCCCn1nc(C)c2c(C(F)(F)F)cc(-c3ccc(Br)cc3)nc21 do in these assays?
LDHA block: -1; 12-LOX inh: -8%

How did COc1ccc(NC(=O)N2CCc3c(C(=O)Nc4ccc5c(c4)OCO5)cccc32)cc1 do in these assays?
12-LOX inh: -12%

Results for Cn1c(CN2CCCCC2)nc2cc(NC(=O)c3ccccc3Cl)ccc21 ?
LDHA block: -3; IDH1 R132H inh: 0%; Nrf2 inh: 4%; A549 tox: 4%; 12-LOX inh: 3%; Nrf2 activator: -1%

How did O=c1[nH]c(/C=C/c2ccccc2[N+](=O)[O-])nc2ccccc12 do in these assays?
LDHA block: -5; IDH1 R132H inh: 3%; Nrf2 inh: 5%; A549 tox: 7%; 12-LOX inh: 3%; Nrf2 activator: 1.3µM*

What do the screens show for `O=C(NCC(c1ccco1)N1CCc2ccccc2C1)c1ccc(Br)cc1` (stereo not drawn)?
LDHA block: -3; IDH1 R132H inh: 11%; Nrf2 inh: -1%; A549 tox: 1%; 12-LOX inh: 11µM*; Nrf2 activator: 4%

What do the screens show for `COc1cc(NC(=S)NCCC(c2ccccc2)c2ccccc2)cc(OC)c1`?
LDHA block: -4; IDH1 R132H inh: 0%; Nrf2 inh: 23µM*; A549 tox: inconclusive; 12-LOX inh: inconclusive; Nrf2 activator: 2%
